# Results filed as inconclusive are left out. Where a call stands in place of a potency, no number is given. Activity calls are given as the source filed them. Unless noted, calls follow the shape of the dose curve; as a rule, active = well fitted curve in the direction sought with a large enough effect in the repeat runs; inconclusive = weak or mixed curves; inactive = no such curve, though single readings can be large; an effect the other way counts as inactive or inconclusive.
# Tests used:
# [1] = qHTS assay to identify small molecule antagonists of the thyroid receptor (TR) signaling pathway - cell viability counter screen (AID 743064); also: nearly all actives have a fitted effect of over 50% in size; also: potency is read from the fitted curve at half-maximal effect
# Summary of the method: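 GH3.TRE-Luc rat pituitary cells carrying a TRE-luciferase reporter were treated with compound plus 1 nM T3 (final) for 23.5 h at 37 °C. Viability was then read in the same wells by CellTiter-Fluor fluorescence after a further 30 min.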
# [2] = qHTS assay to identify small molecule antagonists of the thyroid receptor (TR) signaling pathway (AID 743065); also: potency is read from the fitted curve at half-maximal effect; nearly all actives have a fitted effect of over 55% in size
# Summary of the method: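 GH3.TRE-Luc rat pituitary cells (two TREs driving luciferase) were dosed with compound, then stimulated with 1 nM T3 (final) for 23.5 h at 37 C. ONE-Glo luminescence was the read-out, with CellTiter-Fluor fluorescence as the cytotoxicity counter-screen.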
# [3] = qHTS assay to identify small molecule antagonists of the estrogen receptor alpha (ER-alpha) signaling pathway using the BG1 cell line - cell viability counter screen (AID 743081);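 also: compound given together with 17beta-estradiol as the ER stimulus; series mostly up to about 70 µM; nearly all actives have a fitted effect of over 45% in size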
# [4] = target: Aromatase (Homo sapiens) (UniProt P11511); assay: qHTS assay to identify aromatase inhibitors (AID 743083); also: nearly all actives have a fitted effect of over 55% in size; also: potency is read from the fitted curve at half-maximal effect
# [5] = qHTS assay to identify aromatase inhibitors - cell viability counter screen (AID 743084);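 also: cells stimulated with testosterone during compound exposure; nearly all actives have a fitted effect of over 55% in size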; also: potency is read from the fitted curve at half-maximal effect
# [6] = target: Aryl hydrocarbon receptor (Homo sapiens) (UniProt P35869); assay: qHTS assay to identify small molecule that activate the aryl hydrocarbon receptor (AhR) signaling pathway (AID 743085); also: nearly all actives have a fitted effect of over 15% in size; also: potency is read from the fitted curve at half-maximal effect;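 as to activation: HG2L7.5c1 human HepG2 liver cells with stably integrated DRE-driven firefly reporter; series mostly up to about 70 µM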
# Summary of the method: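 HepG2 cells (HG2L7.5c1) stably carrying a firefly luciferase reporter driven by 20 dioxin responsive elements were exposed to compound for 24 h at 37C after a 5 h settling period; luminescence rise (ONE-Glo) indicated activation.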
# [7] = qHTS assay to identify small molecule that activate the aryl hydrocarbon receptor (AhR) signaling pathway - cell viability counter screen (AID 743086); also: nearly all actives have a fitted effect of over 45% in size; also: potency is read from the fitted curve at half-maximal effect
# Summary of the method: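 HepG2-AhR-luc (HG2L7.5c1) cells, 4000/well, treated 24 h at 37 C with compound; viability measured as CellTiter-Fluor fluorescence after 30 min in the same wells as the luciferase read.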
# [8] = qHTS assay to identify small molecule antagonists of the peroxisome proliferator-activated receptor gamma (PPARg) signaling pathway - cell viability counter screen (AID 743194); also: nearly all actives have a fitted effect of over 55% in size; also: potency is read from the fitted curve at half-maximal effect
# Summary of the method: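 Cytotoxicity counter screen in PPARg-bla HEK293H cells, same wells as reporter assay. Compounds plus 50 nM rosiglitazone (final) for 17 h at 37 C, then viability read by CellTiter-Glo luminescence.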
# [9] = qHTS assay for small molecule agonists of the antioxidant response element (ARE) signaling pathway - cell viability counter screen (AID 743203; calls by dose curve; also: nearly all actives have a fitted effect of over 55% in size; also: potency is read from the fitted curve at half-maximal effect)
# Summary of the method: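 Cells (ARE-bla HepG2, 2,000/well) receive DMSO-dissolved compounds after a 5 hrs rest. Plates incubate 16 hrs at 37C/5% CO2. CellTiter-Glo luminescence is then recorded after 30 min at room temperature.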
# [10] = qHTS assay to identify small molecule agonists of the peroxisome proliferator-activated receptor delta (PPARd) signaling pathway - cell viability counter screen (AID 743211); also: nearly all actives have a fitted effect of over 55% in size; also: potency is read from the fitted curve at half-maximal effect
# Summary of the method: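 PPARd-bla HEK293H cells (UAS-beta-lactamase reporter) were treated with compounds for 17 h at 37 C. Viability was then read in the same wells by CellTiter-Glo luminescence after 30 min at room temperature.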
# [11] = tested on: thyroid hormone receptor (rat, GH3 cells); assay: qHTS assay to identify small molecule agonists of the thyroid receptor (TR) signaling pathway (AID 743066; calls by dose curve)
# [12] = target: Estrogen receptor (Homo sapiens) (UniProt P03372); assay: qHTS assay to identify small molecule antagonists of the estrogen receptor alpha (ER-alpha) signaling pathway (AID 743069; active = well fitted curve in the direction sought with a large enough effect in the signal ratio in the repeat runs, not every such curve was filed as active; the % refers to the signal ratio)
# Summary of the method: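 HEK293 ER-alpha-UAS-bla GripTite cells, held overnight in 2% charcoal-stripped FBS, 5,000 cells/well, preincubated 4 h, then compound plus 17beta-estradiol for 18 h at 37C. Beta-lactamase read by LiveBLAzer B/G FRET substrate, 2 h at room temperature.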
# [13] = qHTS assay to identify small molecule antagonists of the estrogen receptor alpha (ER-alpha) signaling pathway - cell viability counter screen (AID 743074; calls by dose curve;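 also: HEK293 cells carrying ER-alpha-UAS-bla reporter stimulated with 17beta-estradiol; nearly all actives have a fitted effect of over 45% in size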; also: potency is read from the fitted curve at half-maximal effect)
# [14] = target: Estrogen receptor (Homo sapiens) (UniProt P03372); assay: qHTS assay to identify small molecule agonists of the estrogen receptor alpha (ER-alpha) signaling pathway (AID 743075; calls by dose curve)
# [15] = target: Estrogen receptor (Homo sapiens) (UniProt P03372); assay: qHTS assay to identify small molecule agonists of the estrogen receptor alpha (ER-alpha) signaling pathway using the BG1 cell line (AID 743079); also: nearly all actives have a fitted effect of over 20% in size; also: potency is read from the fitted curve at half-maximal effect
# [16] = qHTS assay to identify small molecule antagonists of the estrogen receptor alpha (ER-alpha) signaling pathway using the BG1 cell line (AID 743080; calls by dose curve;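 also: BG1 cells stimulated with 17beta-estradiol alongside compound; series mostly up to about 70 µM; nearly all actives have a fitted effect of over 25% in size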)
# Summary of the method: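 Seeding, 24 h rest, compound transfer from DMSO, 17beta-estradiol addition, 21.5 h incubation, CellTiter-Fluor (30 min, 37 C), then ONE-Glo (30 min, room temperature): this sequence was run on BG1-Luc-4E2 reporter cells.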
# [17] = target: Peroxisome proliferator-activated receptor gamma (Homo sapiens) (UniProt P37231); assay: qHTS assay to identify small molecule agonists of the peroxisome proliferator-activated receptor gamma (PPARg) signaling pathway (AID 743094; active = well fitted activation curve with a large enough effect in the signal ratio in the repeat runs, not every such curve was filed as active; the % refers to the signal ratio)
# Summary of the method: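 Stably transfected HEK293H cells (GeneBLAzer PPARg UAS-bla) were incubated with test substances for 17 h at 37C after a 5 h pre-incubation; beta-lactamase activity was then detected by FRET substrate fluorescence.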
# [18] = target: Peroxisome proliferator-activated receptor delta (Homo sapiens) (UniProt Q03181); assay: qHTS assay to identify small molecule agonists of the peroxisome proliferator-activated receptor delta (PPARd) signaling pathway (AID 743212; calls by dose curve)
# Summary of the method: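 GeneBLAzer UAS-bla HEK293H cells carrying a PPARδ construct were exposed to compounds at 37 °C. Beta-lactamase activity was read by FRET fluorescence after 2 h at room temperature with LiveBLAzer B/G substrate.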
# Peroxisome proliferator-activated receptor gamma (Homo sapiens), sequence (P37231 whole entry, looked up): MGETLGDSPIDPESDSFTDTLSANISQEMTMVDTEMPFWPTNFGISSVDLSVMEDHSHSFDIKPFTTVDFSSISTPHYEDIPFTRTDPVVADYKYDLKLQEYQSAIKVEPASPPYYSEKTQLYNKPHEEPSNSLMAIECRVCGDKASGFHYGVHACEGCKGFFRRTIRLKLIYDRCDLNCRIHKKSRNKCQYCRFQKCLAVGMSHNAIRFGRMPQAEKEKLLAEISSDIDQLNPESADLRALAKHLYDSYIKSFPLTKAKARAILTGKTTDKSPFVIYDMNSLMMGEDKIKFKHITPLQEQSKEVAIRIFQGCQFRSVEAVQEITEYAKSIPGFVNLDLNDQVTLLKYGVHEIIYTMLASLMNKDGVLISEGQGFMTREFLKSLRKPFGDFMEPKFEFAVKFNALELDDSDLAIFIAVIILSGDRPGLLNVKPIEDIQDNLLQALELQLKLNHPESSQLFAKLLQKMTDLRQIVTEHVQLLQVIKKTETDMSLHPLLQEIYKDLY
# Aryl hydrocarbon receptor (Homo sapiens), sequence (P35869 whole entry, looked up): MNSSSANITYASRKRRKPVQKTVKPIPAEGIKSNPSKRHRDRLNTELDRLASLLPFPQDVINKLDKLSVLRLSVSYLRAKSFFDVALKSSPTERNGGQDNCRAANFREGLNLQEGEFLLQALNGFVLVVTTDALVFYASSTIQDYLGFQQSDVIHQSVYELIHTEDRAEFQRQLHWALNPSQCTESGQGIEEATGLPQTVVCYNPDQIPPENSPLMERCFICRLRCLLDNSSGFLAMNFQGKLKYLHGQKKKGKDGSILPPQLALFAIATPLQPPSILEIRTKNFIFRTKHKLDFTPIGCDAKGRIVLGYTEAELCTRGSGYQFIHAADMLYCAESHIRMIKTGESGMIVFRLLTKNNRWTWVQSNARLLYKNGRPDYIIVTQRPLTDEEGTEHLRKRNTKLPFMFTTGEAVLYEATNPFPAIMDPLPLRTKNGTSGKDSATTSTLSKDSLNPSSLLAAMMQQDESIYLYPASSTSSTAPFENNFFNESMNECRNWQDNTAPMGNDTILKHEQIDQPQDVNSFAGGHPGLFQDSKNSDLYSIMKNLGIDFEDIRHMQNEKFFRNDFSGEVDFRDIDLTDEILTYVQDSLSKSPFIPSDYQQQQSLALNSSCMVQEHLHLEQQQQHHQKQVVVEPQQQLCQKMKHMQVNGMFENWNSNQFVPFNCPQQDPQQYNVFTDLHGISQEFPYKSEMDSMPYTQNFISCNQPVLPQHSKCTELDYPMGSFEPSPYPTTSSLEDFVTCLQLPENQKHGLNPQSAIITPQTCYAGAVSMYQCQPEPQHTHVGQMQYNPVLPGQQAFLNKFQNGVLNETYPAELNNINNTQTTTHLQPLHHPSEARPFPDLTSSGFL
# Estrogen receptor (Homo sapiens), sequence (P03372 whole entry, looked up): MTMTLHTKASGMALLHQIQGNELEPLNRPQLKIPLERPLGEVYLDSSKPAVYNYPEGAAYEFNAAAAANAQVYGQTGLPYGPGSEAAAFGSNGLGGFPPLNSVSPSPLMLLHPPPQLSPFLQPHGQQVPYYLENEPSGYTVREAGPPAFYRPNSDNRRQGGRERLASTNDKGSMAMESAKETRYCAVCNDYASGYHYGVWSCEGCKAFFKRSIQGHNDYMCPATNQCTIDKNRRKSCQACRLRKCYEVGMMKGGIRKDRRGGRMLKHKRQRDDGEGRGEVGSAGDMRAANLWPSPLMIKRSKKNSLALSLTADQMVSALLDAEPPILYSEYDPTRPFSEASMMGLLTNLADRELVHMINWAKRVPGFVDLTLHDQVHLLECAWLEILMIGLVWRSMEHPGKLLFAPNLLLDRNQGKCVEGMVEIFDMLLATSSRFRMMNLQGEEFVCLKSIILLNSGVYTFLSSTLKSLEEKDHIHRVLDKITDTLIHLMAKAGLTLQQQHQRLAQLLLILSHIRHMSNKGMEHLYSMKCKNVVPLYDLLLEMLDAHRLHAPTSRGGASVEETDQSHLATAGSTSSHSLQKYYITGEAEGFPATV
# Aromatase (Homo sapiens), sequence (P11511 whole entry, looked up): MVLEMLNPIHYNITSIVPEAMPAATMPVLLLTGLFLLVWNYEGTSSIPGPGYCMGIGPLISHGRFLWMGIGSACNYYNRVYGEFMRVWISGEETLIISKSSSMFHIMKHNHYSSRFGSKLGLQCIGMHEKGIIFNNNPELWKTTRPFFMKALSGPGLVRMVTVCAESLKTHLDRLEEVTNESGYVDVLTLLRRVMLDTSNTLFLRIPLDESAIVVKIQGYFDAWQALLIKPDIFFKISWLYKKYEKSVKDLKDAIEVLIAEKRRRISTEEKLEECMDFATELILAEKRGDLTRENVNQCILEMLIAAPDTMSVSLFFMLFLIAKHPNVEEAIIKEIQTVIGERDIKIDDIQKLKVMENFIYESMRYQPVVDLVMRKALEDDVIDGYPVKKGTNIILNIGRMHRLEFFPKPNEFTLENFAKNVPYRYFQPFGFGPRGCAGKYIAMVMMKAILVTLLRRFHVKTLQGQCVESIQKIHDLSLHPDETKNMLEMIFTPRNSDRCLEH
# Peroxisome proliferator-activated receptor delta (Homo sapiens), sequence (Q03181 whole entry, looked up): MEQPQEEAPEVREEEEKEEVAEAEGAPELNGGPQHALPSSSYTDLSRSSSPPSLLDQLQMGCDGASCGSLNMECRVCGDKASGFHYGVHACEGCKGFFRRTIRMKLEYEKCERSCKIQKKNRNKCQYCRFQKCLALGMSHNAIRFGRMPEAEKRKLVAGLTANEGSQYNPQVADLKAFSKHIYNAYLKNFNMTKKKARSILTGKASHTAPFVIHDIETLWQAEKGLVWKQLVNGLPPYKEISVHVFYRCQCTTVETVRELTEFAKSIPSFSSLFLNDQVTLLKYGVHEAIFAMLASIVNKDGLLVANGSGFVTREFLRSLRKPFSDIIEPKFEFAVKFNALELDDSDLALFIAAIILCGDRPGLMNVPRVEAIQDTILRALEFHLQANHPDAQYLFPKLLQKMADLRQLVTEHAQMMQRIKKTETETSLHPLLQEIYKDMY
SMILES,Potency [1],Potency [2],Potency [3],Potency [4],Potency [5],Potency [6],Potency [7],Potency [8],Potency [9],Potency [10],Potency [11],Potency [12],Potency [13],Potency [14],Potency [15],Potency [16],Potency [17],outcome [18]
N#Cc1nc(Cl)c(Cl)c(Cl)c1Cl,2.43 µM (active),1.72 µM (active),inactive,4.86 µM (active),7.7 µM (active),inactive,54.5 µM (active),4.36 µM (active),6.11 µM (active),7.76 µM (active),–,–,–,–,–,–,–,–
NC[C@H]1O[C@H](O[C@H]2[C@H](O)[C@@H](O[C@H]3O[C@H](CO)[C@@H](O)[C@H](N)[C@H]3O)[C@H](N)C[C@@H]2N)[C@H](N)C[C@@H]1O,inactive,–,inactive,inactive,inactive,inactive,inactive,–,–,–,inactive,inactive,inactive,inactive,inactive,inactive,inactive,–
O=C1[O][Bi][O]c2ccccc21,inactive,–,inactive,inactive,inactive,–,–,–,–,–,inactive,–,inactive,inactive,inactive,inactive,–,–
NC[C@@H]1CC[C@@H](N)[C@@H](O[C@H]2[C@H](O)[C@@H](O[C@H]3O[C@H](CO)[C@@H](O)[C@H](N)[C@H]3O)[C@H](N)C[C@@H]2N)O1,inactive,–,inactive,inactive,inactive,inactive,inactive,–,–,–,inactive,inactive,inactive,inactive,11.9 µM (active),inactive,inactive,–
CCC[C@@H]1C[C@@H](C(=O)N[C@@H]([C@H]2O[C@H](SC)[C@H](OP(=O)(O)O)[C@@H](O)[C@H]2O)[C@H](C)Cl)N(C)C1,inactive,–,inactive,inactive,inactive,inactive,inactive,–,–,–,inactive,inactive,inactive,inactive,inactive,inactive,inactive,–
CS(=O)(=O)c1ccc([C@@H](O)[C@@H](COC(=O)CN)NC(=O)C(Cl)Cl)cc1,inactive,–,inactive,inactive,inactive,inactive,inactive,–,–,–,inactive,inactive,inactive,inactive,inactive,inactive,inactive,–
CC/C=C\C/C=C\C/C=C\C/C=C\C/C=C\CCCC(=O)O,inactive,–,inactive,inactive,inactive,inactive,–,–,–,–,inactive,inactive,inactive,inactive,inactive,inactive,–,–
CC1(C)C[C@@H]1C(=O)N/C(=C\CCCCSC[C@H](N)C(=O)O)C(=O)O,inactive,–,inactive,inactive,inactive,inactive,inactive,–,–,–,inactive,–,inactive,–,–,–,–,–
C=CC(N)CCC(=O)O (configuration not stated),inactive,–,inactive,inactive,inactive,inactive,inactive,–,–,–,inactive,inactive,inactive,inactive,inactive,inactive,inactive,–
CN1CC[C@H](c2c(O)cc(O)c3c(=O)cc(-c4ccccc4Cl)oc23)[C@H](O)C1,0.211 µM (active),0.15 µM (active),–,0.211 µM (active),–,–,–,inactive,inactive,inactive,–,–,–,–,–,–,–,–
C=C1[C@@H]2CC[C@@H](C2)C1(C)C,inactive,–,inactive,inactive,inactive,inactive,inactive,–,–,–,inactive,inactive,inactive,inactive,29.8 µM (active),inactive,inactive,–
C=CCN1C(=O)C(CC(C)C)NC1=S (configuration not stated),inactive,–,inactive,inactive,inactive,inactive,inactive,–,–,–,inactive,inactive,inactive,inactive,inactive,inactive,inactive,–
C[C@H]1O[C@@H](O[C@H]2CC[C@@]3(C)[C@H](CC[C@@H]4[C@@H]3C[C@@H](O)[C@]3(C)[C@@H](C5=CC(=O)OC5)CC[C@]43O)C2)C[C@H](O)[C@@H]1O[C@H]1C[C@H](O)[C@H](O[C@H]2C[C@H](O)[C@H](O[C@@H]3O[C@H](CO)[C@@H](O)[C@H](O)[C@H]3O)[C@@H](C)O2)[C@@H](C)O1,inactive,–,inactive,inactive,inactive,inactive,inactive,0.15 µM (active),0.075 µM (active),0.298 µM (active),inactive,–,0.268 µM (active),inactive,–,–,–,–
CO/N=C(\C(=O)N[C@@H]1C(=O)N2C(C(=O)O)=C(C[N+]3(C)CCCC3)CS[C@H]12)c1csc(N)n1,inactive,–,inactive,inactive,inactive,inactive,inactive,–,–,–,inactive,inactive,inactive,inactive,inactive,inactive,inactive,–
OCCCNc1ccccc1,inactive,–,–,inactive,inactive,inactive,–,–,–,–,inactive,inactive,inactive,inactive,inactive,inactive,inactive,–
CN1CCN(CCCN2c3ccccc3Sc3ccc(Cl)cc32)CC1,6.68 µM (active),6.68 µM (active),–,–,–,9.44 µM (active),23.7 µM (active),–,29.8 µM (active),26.6 µM (active),–,–,–,inactive,–,inactive,–,inactive
COc1c(O)cc2c(c1O)[C@@H]1O[C@H](CO)[C@@H](O)[C@H](O)[C@H]1OC2=O,inactive,–,inactive,inactive,inactive,inactive,inactive,–,–,–,inactive,inactive,–,inactive,inactive,inactive,inactive,–
